Bioassay records (PubChem BioAssay)
Cycloheximide cs: Cycloheximide Counterscreen for Small Molecule Inhibitors of Shiga Toxin. cell reporter, cycloheximide protein synthesis inhibition counterscreen. max response, %. hit rate 12% among 300,000. AID 2314, 2010; in the data active means max response mostly above about 13%, no sharp cut-off; inactive means mostly below about 14%; further: read at 38.3 µM for the half of the compounds with a filed dose
Pf growth 96h: Primary qHTS for delayed death inhibitors of the malarial parasite plastid, 96 hour incubation | P. falciparum luciferase reporter growth, 96 h | Potency, µM (highest dose often 28.7 µM), most hits filed as inhibitors | hit rate 6.9% among 320,000 | AID 504834, 2011
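P. falciparum expressing integrated firefly luciferase, in erythrocytes at 2% hematocrit, 0.05% parasitemia, incubated with compounds 96 h at 37 C, 5% CO2. Growth inhibition read as loss of luminescence; two-generation exposure targets delayed-death apicoplast inhibitors.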
Shiga inhibitor: A qHTS for Small Molecule Inhibitors of Shiga Toxin | Vero cells, Shiga toxin protein synthesis inhibition reporter | inhibition, % at 38.7 µM | hit rate 9.2% among 290,000 | AID 2315, 2010; in the data active means inhibition mostly above about 28%, no sharp cut-off; inactive means mostly below about 43%
LmPK inhibitor: qHTS Assay for Inhibitors of Leishmania Mexicana Pyruvate Kinase (LmPK); Q27686; purified LmPK, Kinase-Glo ATP luminescence, 1 h; Potency, µM (series often up to 57.5 µM), most hits filed as inhibitors; AID 1721, 2009; hit rate 0.37% among 290,000
Target sequence (Q27686 whole entry, looked up): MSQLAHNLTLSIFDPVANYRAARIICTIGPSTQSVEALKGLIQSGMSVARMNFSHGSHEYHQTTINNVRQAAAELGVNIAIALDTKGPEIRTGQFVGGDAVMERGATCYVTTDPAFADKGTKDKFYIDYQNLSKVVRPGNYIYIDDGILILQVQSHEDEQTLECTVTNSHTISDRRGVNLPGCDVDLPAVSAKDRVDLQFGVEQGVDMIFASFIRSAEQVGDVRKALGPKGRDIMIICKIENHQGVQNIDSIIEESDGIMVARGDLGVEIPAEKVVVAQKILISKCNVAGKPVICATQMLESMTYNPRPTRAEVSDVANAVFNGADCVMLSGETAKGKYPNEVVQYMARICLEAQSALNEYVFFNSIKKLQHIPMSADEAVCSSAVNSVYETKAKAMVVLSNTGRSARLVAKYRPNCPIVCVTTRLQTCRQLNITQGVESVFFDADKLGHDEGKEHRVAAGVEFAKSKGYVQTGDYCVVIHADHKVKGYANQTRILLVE
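Purified LmPK (0.1 nM) with 0.5 mM PEP and 0.1 mM ADP in imidazole buffer pH 7.2 with MgCl2/KCl, 1 h at room temperature. ATP formed was read by luciferase luminescence and normalized to no-enzyme and uninhibited controls.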
Pf growth 48h: Primary qHTS for delayed death inhibitors of the malarial parasite plastid, 48 hour incubation. P. falciparum luciferase growth in erythrocytes, 48 h. Potency, µM (series often up to 28.7 µM), actives largely listed as inhibitors. hit rate 5.9% among 310,000. AID 504832, 2011
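First compound was added to culture medium, then infected red cells at 0.1% parasitemia and 2% hematocrit (final). After incubation at 37 C under 5% CO2, luciferase detection reagent was dispensed and light output recorded.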
Large screens that a line does not name were inactive. Most compounds without a hit are left out; they make up all but 22% or so of the library. Unless noted, the call rests on the fitted dose curve; in most records, active means well fitted inhibition curve with a large enough effect; inconclusive means small, poorly fitted or top-dose-only effect, or another doubt; inactive means no such curve, though single readings can be large or run the other way.

Cc1ccccc1OC(=O)n1c(=S)oc2cc(Cl)ccc21	Cycloheximide cs 15.6 (no result: Pf growth 96h)
O=C1Nc2ccccc2S/C1=C\C(=O)N1CCCC1	Cycloheximide cs 27.3, Shiga inhibitor 72.5
COc1ccc(/C=N/N2CCOCC2)cc1COc1ccc(F)cc1	Cycloheximide cs 35, Pf growth 48h inconclusive
Cn1cccc1C(=O)NCc1ccc(S(N)(=O)=O)cc1	none
COc1ccc(NC(=O)CN(C)Cc2c(F)cccc2Cl)cc1S(=O)(=O)N1CCCCC1	Pf growth 96h inconclusive, Pf growth 48h inconclusive
COc1ccc(NC(=S)NNC(=O)CNc2ccc(Cl)cc2)cc1	Pf growth 48h inconclusive
c1ccc2c(c1)[nH]c1nc(SCCN3CCOCC3)nnc12	Cycloheximide cs 13, Pf growth 96h inconclusive, Pf growth 48h inconclusive
COc1cc(-c2nnc(-c3ccccc3)o2)cc(OC)c1OC	Pf growth 96h inconclusive, Pf growth 48h inconclusive
COc1ccc(N2CCC(CNC(=S)Nc3ccc(C)cc3C)C2)cc1 (configuration not stated)	Pf growth 96h inconclusive, Pf growth 48h 8.28µM
Cc1ccc(S(=O)(=O)NNC(=O)C(O)(c2ccccc2C)c2ccccc2C)cc1	none
CCCn1nnc(NC(=O)c2ccc(-c3cccc(Cl)c3)o2)n1	Cycloheximide cs 41.0, Pf growth 96h inconclusive, Shiga inhibitor 139.8
COc1ccccc1CN(C)CC(=O)Nc1ccc(Cl)cc1C(F)(F)F	Cycloheximide cs 15, Pf growth 96h inconclusive
CCN(C(=O)Cn1nc(C)c([N+](=O)[O-])c1C)c1c(N)n(Cc2ccccc2)c(=O)[nH]c1=O	Pf growth 48h inconclusive (no result: Cycloheximide cs, Shiga inhibitor, LmPK inhibitor)
CCNS(=O)(=O)c1ccc(CCC(=O)N2CCN(C(=O)OCC)CC2)cc1	Pf growth 96h inconclusive
O=C(NCCc1ccccn1)c1cncc(Br)c1	Cycloheximide cs 20
CCN(CC)c1ccc(CNCCc2ccccc2F)cc1	Pf growth 96h 9.28µM
Cc1ccc(S(=O)(=O)N2CCCC(C(=O)NCc3ccccn3)C2)cc1 (configuration not stated)	none
CCCc1nc2ccc(NC(C)=O)cc2c(=O)n1Cc1cccc(Cl)c1	Pf growth 48h inconclusive
CC(C)CN(C(=O)CCC(=O)OCc1ccc(Cl)cc1Cl)c1c(N)n(CC(C)C)c(=O)[nH]c1=O	Pf growth 96h inconclusive (no result: Cycloheximide cs, Shiga inhibitor, LmPK inhibitor)
CN(CC(=O)Nc1ccccc1C(F)(F)F)Cc1c(O)ccc2ccccc12	none
Cc1ccc(NC(=S)N(C)Cc2cn(C)c3ccccc23)cc1	none
C/C(=N\N(Cc1ccccc1)c1ccccc1)c1cccnc1	Pf growth 96h 13µM, Pf growth 48h 8.3µM
C=CCSSSCC=C	none (no result: Cycloheximide cs, Shiga inhibitor, LmPK inhibitor)
CCCCCc1cc(=O)oc2c(C(CCN(CC)CC)c3ccc(N(C)C)cc3)c(OC)cc(OC)c12 (configuration not stated)	Pf growth 96h inconclusive, Pf growth 48h inconclusive
O=C1S/C(=C\C=C\c2ccco2)C(=O)N1c1ccccc1	Cycloheximide cs 38, Shiga inhibitor 59
O=C(c1cccs1)N1CCC2(O)CCCCC2C1c1ccc(F)cc1 (configuration not stated)	none
O=C(C[n+]1ccc(/C=C/c2ccccc2)cc1)c1ccc2c(c1)OCCO2	Pf growth 96h inconclusive, Pf growth 48h inconclusive
COc1ccc(C(=O)CC(=O)c2ccccc2O)cc1	Cycloheximide cs 39.5, Pf growth 96h inconclusive, Pf growth 48h inconclusive (no result: Shiga inhibitor)
CCn1c(=S)sc2c(=O)n(CC(=O)Nc3ccc(C(C)=O)cc3)c(C)nc21	none
COc1ccc(N=C2S/C(=C\c3cccs3)C(=O)N2CC(C)C)cc1	Pf growth 96h 3.7µM, Pf growth 48h inconclusive
O=C(CN1C(=O)c2ccccc2S1(=O)=O)NCCSCc1ccccc1Cl	Cycloheximide cs 12.7
COc1ccnc(CSC(N)=Nc2ccc(F)cc2)c1	Cycloheximide cs 31, Shiga inhibitor 66
CN(C)CCCNc1c2c(nc3ccccc13)CCC2	Pf growth 48h 10.4µM
CCCCC(=O)Nc1nc2ccc(C(=O)OC)cc2s1	Cycloheximide cs 27, Shiga inhibitor 97
COC(=O)c1sc(NC(=O)c2cc(C)on2)nc1C	Cycloheximide cs 27, Shiga inhibitor 36
O=C(c1cc2ccccc2c(=O)o1)N1CCCCCC1	Cycloheximide cs 71, Shiga inhibitor 141
COc1ccccc1OCCSc1nc2ccccc2c(=O)[nH]1	Cycloheximide cs 13.8, Shiga inhibitor 48.2
CC(C)(C)n1nnnc1C(c1cccs1)N(Cc1ccccc1)Cc1ccco1 (configuration not stated)	Pf growth 48h 13µM
C/C(CC(=O)NC1CCCC1)=N\NC(=O)c1ccc([N+](=O)[O-])c(Cl)c1	none
COc1ccccc1OCc1cc(C(=O)N2CCN(C)C(c3ccccc3)C2)no1 (configuration not stated)	Cycloheximide cs 59, Shiga inhibitor 81, Pf growth 48h inconclusive
COCCn1c(C)cc(C(=O)CSc2nc3ccccc3o2)c1C	Cycloheximide cs 51, Shiga inhibitor 120
OCC(O)[C@@H](O[C@H]1O[C@H](CO)[C@@H](O)[C@H](O)[C@H]1O)[C@H](O)[C@@H](O)CO (some centres not stated)	Pf growth 48h inconclusive (no result: Cycloheximide cs, Shiga inhibitor, LmPK inhibitor)
CN(C)S(=O)(=O)c1cccc(NC(=O)CSc2nc3c(cc2C#N)C(=O)CC(C)(C)C3)c1	Pf growth 96h inconclusive, Pf growth 48h 9.28µM
Cc1ccc(C(=O)c2cccc(N)c2)cc1C	none
C=CCN(c1ccccc1)S(=O)(=O)c1cccc(C(=O)NC2CCC(O)CC2)c1 (configuration not stated)	Pf growth 48h inconclusive (no result: Cycloheximide cs, Shiga inhibitor, LmPK inhibitor)
CCOC(=O)c1c(C)[nH]c(C(=O)CSc2nccc(C)n2)c1C	Cycloheximide cs 37, Shiga inhibitor 87
c1ccc2c(c1)Sc1ccccc1-n1cnnc1-2	Pf growth 96h 9.28µM, Pf growth 48h inconclusive
COc1ccc(C(=O)[C@H]2[C@H]3C(=O)N(c4ccc(C)cc4)C(=O)[C@H]3C3C=CC=NN32)cc1 (some centres not stated)	Cycloheximide cs 18.8
CC(C)N(Cc1ccccc1)C(=O)C1CCCN(c2ncnc3c2nc2n3CCCCC2)C1 (configuration not stated)	Pf growth 48h inconclusive
O=C(NC1CC1)c1sc2cc(Cl)ccc2c1Cl	none (no result: Cycloheximide cs, Shiga inhibitor, LmPK inhibitor)
CCOC(=O)c1c(NC(C)=O)sc(C(=O)NC2CCCC2)c1C	Pf growth 96h inconclusive
Cc1ccc(N=Cc2c(C)[nH]n(-c3nc4ccccc4[nH]3)c2=O)cc1	LmPK inhibitor 25.1µM
CCOc1ccc2nc(NC(=O)CN3C(=O)C4CCCCC4C3=O)sc2c1 (configuration not stated)	none (no result: Cycloheximide cs, Shiga inhibitor, LmPK inhibitor)
Oc1ccccc1-c1cc(-c2ccco2)[nH]n1	Cycloheximide cs 46.5, Shiga inhibitor 133.7 (no result: Pf growth 48h)
COc1ccc(C(=O)O/N=C(\N)c2ccc(OC)c(OC)c2)cc1	Cycloheximide cs 27, Shiga inhibitor 160, Pf growth 48h inconclusive
CCc1ccccc1NNC(=O)c1cc(C)on1	none
O=C(O)c1csc(-n2nc(-c3ccccc3)cc2C(F)(F)F)n1	none
N=C1S/C(=C\c2ccco2)C(=O)N1c1nccs1	Cycloheximide cs 33.6, Pf growth 96h inconclusive, Shiga inhibitor 59.3, Pf growth 48h inconclusive
COc1cc(/C=N/NC(=O)CSc2nc3ccccc3n2C)cc(OC)c1OC	Pf growth 96h inconclusive
O=C(CNCCC1=CCCCC1)Nc1ccc(N2CCCCCC2)cc1	Cycloheximide cs 15.9, Pf growth 48h inconclusive
CCCC(C(=O)NC(C)(C)C)N(Cc1ccccc1Cl)C(=O)c1snc(C(N)=O)c1N (configuration not stated)	Pf growth 96h inconclusive, Pf growth 48h inconclusive
